PubChem BioAssay AID1159580 (chemical genetic matrix, 2015)
Values joined by “and” are separate entries in the source; they are usually repeats but may differ in a detail not shown here. Equal entries are not always repeated. Hit rate of the full screen: of about 5,500 compounds, about 2,000 (36%) were called active. About 18% were inconclusive and are not listed. No stated cut-off is given here; in the data, active means normalized growth mostly below about 0.91 (no sharp cut-off); inconclusive means no clear call, values can overlap the other calls; inactive means mostly above about 0.92. This is one part of the list.

Assay: chemical genetic growth profiling, strain panel (AID 1159580);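 further: tested at 20 µM; growth read once vehicle control cultures reached saturation at 30 °C; 1 = growth at the plate median or of vehicle wells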
Settings: growth OD

Measured: normalized growth

Nc1c2c(nc3ccccc13)CCCC2
active: S. cerevisiae deletion strains, locus YNL248C, strain rpa49, stronger effect = lower value 0.84
inactive: S. cerevisiae deletion strains, locus YKL068W, stronger effect = lower value 1.01 | S. cerevisiae deletion strains, locus YKL085W, strain MDH1 (second series), stronger effect = lower value 1.01 | S. cerevisiae deletion strains, locus YKL085W, strain MDH1, stronger effect = lower value 1.01 | S. cerevisiae deletion strains, locus YKL160W, strain elf1, stronger effect = lower value 1.01 | S. cerevisiae deletion strains, locus YKL190W, strain CNB1, stronger effect = lower value 1.02 | S. cerevisiae deletion strains, locus YKR001C, strain vps1, stronger effect = lower value 0.998 | S. cerevisiae deletion strains, locus YKR026C, strain gcn3, stronger effect = lower value 0.986 | S. cerevisiae deletion strains, locus YKR091W, strain srl3, stronger effect = lower value 0.994 | S. cerevisiae deletion strains, locus YLL001W, strain dnm1, stronger effect = lower value 0.989 | S. cerevisiae deletion strains, locus YLL026W, stronger effect = lower value 0.99 | S. cerevisiae deletion strains, locus YLL041C, strain sdh2, stronger effect = lower value 0.982 | S. cerevisiae deletion strains, locus YLR027C, strain aat2, stronger effect = lower value 0.984 | S. cerevisiae deletion strains, locus YLR039C, strain RIC1, stronger effect = lower value 1.09 | S. cerevisiae deletion strains, locus YLR058C, strain SHM2, stronger effect = lower value 1.02 | S. cerevisiae deletion strains, locus YLR102C, strain apc9, stronger effect = lower value 1.01 | S. cerevisiae deletion strains, locus YLR113W, strain HOG1, stronger effect = lower value 1.02 | S. cerevisiae deletion strains, locus YLR221C, strain rsa3, stronger effect = lower value 0.963 | S. cerevisiae deletion strains, locus YLR258W, strain gsy2, stronger effect = lower value 1 | S. cerevisiae deletion strains, locus YLR262C, strain YPT6 (second series), stronger effect = lower value 1.01 | S. cerevisiae deletion strains, locus YLR262C, strain YPT6, stronger effect = lower value 1.1 | S. cerevisiae deletion strains, locus YLR268W, strain sec22, stronger effect = lower value 1.01 | S. cerevisiae deletion strains, locus YLR320W, strain mms22, stronger effect = lower value 0.947 | S. cerevisiae deletion strains, locus YLR330W, strain CHS5, stronger effect = lower value 1.01 | S. cerevisiae deletion strains, locus YLR342W, strain FKS1 (second series), stronger effect = lower value 1 | S. cerevisiae deletion strains, locus YLR342W, strain FKS1, stronger effect = lower value 0.999 | S. cerevisiae deletion strains, locus YLR357W, strain rsc2, stronger effect = lower value 0.994 | S. cerevisiae deletion strains, locus YLR370C, strain arc18, stronger effect = lower value 1.01 | S. cerevisiae deletion strains, locus YLR371W, strain rom2, stronger effect = lower value 1.03 | S. cerevisiae deletion strains, locus YLR384C, strain iki3, stronger effect = lower value 0.99 | S. cerevisiae deletion strains, locus YLR418C, strain cdc73, stronger effect = lower value 1.03 | S. cerevisiae deletion strains, locus YML016C, strain PPZ1, stronger effect = lower value 1.01 | S. cerevisiae deletion strains, locus YML032C, strain rad52, stronger effect = lower value 1.01 | S. cerevisiae deletion strains, locus YML120C, strain ndi1, stronger effect = lower value 1 | S. cerevisiae deletion strains, locus YML124C, strain tub3, stronger effect = lower value 1.02 | S. cerevisiae deletion strains, locus YMR058W, strain fet3, stronger effect = lower value 0.979 | S. cerevisiae deletion strains, locus YMR078C, strain ctf18, stronger effect = lower value 1.02 | S. cerevisiae deletion strains, locus YMR125W, strain sto1, stronger effect = lower value 1.01 | S. cerevisiae deletion strains, locus YMR129W, stronger effect = lower value 0.99 | S. cerevisiae deletion strains, locus YMR205C, strain PFK2, stronger effect = lower value 1.01 | S. cerevisiae deletion strains, locus YMR223W, strain ubp8, stronger effect = lower value 1.01 | S. cerevisiae deletion strains, locus YMR231W, strain pep5, stronger effect = lower value 0.976 | S. cerevisiae deletion strains, locus YMR263W, strain SAP30, stronger effect = lower value 1.01 | S. cerevisiae deletion strains, locus YMR307W, strain GAS1, stronger effect = lower value 0.999 | S. cerevisiae deletion strains, locus YNL067W, strain RPL9B, stronger effect = lower value 0.998 | S. cerevisiae deletion strains, locus YNL071W, strain lat1, stronger effect = lower value 1 | S. cerevisiae deletion strains, locus YNL128W, strain TEP1, stronger effect = lower value 1.01 | S. cerevisiae deletion strains, locus YNL153C, strain GIM3, stronger effect = lower value 0.994 | S. cerevisiae deletion strains, locus YNL175C, strain NOP13, stronger effect = lower value 0.99 | S. cerevisiae deletion strains, locus YNL183C, strain NPR1, stronger effect = lower value 0.954 | S. cerevisiae deletion strains, locus YNL197C, strain WHI3, stronger effect = lower value 1.01 | S. cerevisiae deletion strains, locus YNL209W, strain ssb2, stronger effect = lower value 1.01 | S. cerevisiae deletion strains, locus YNL224C, strain SQS1, stronger effect = lower value 0.995 | S. cerevisiae deletion strains, locus YNL233W, strain BNI4, stronger effect = lower value 0.999 | S. cerevisiae deletion strains, locus YNL250W, strain rad50, stronger effect = lower value 1.03 | S. cerevisiae deletion strains, locus YNL271C, strain bni1, stronger effect = lower value 1.02 | S. cerevisiae deletion strains, locus YNL298W, strain CLA4, stronger effect = lower value 1.02 | S. cerevisiae deletion strains, locus YNL307C, strain MCK1, stronger effect = lower value 1.02 | S. cerevisiae deletion strains, locus YNL322C, strain KRE1 (second series), stronger effect = lower value 1.01 | S. cerevisiae deletion strains, locus YNL322C, strain KRE1, stronger effect = lower value 1.01 | S. cerevisiae deletion strains, locus YNR049C, strain mso1, stronger effect = lower value 0.975 | S. cerevisiae deletion strains, locus YNR052C, strain pop2, stronger effect = lower value 1 | S. cerevisiae deletion strains, locus YOL006C, strain TOP1, stronger effect = lower value 1.05 | S. cerevisiae deletion strains, locus YOL012C, strain htz1 0.82 | S. cerevisiae deletion strains, locus YOL147C, strain pex11, stronger effect = lower value 1.01 | S. cerevisiae deletion strains, locus YOR001W, strain rrp6, stronger effect = lower value 0.925 | S. cerevisiae deletion strains, locus YOR061W, strain CKA2, stronger effect = lower value 1.02 | S. cerevisiae deletion strains, locus YOR069W, strain VPS5, stronger effect = lower value 1.01 | S. cerevisiae deletion strains, locus YOR070C, strain gyp1, stronger effect = lower value 0.975 | S. cerevisiae deletion strains, locus YOR080W, strain dia2, stronger effect = lower value 0.969 | S. cerevisiae deletion strains, locus YOR083W, strain WHI5 (second series), stronger effect = lower value 0.962 | S. cerevisiae deletion strains, locus YOR083W, strain WHI5, stronger effect = lower value 0.994 | S. cerevisiae deletion strains, locus YOR106W, strain vam3, stronger effect = lower value 0.997 | S. cerevisiae deletion strains, locus YOR136W, strain idh2, stronger effect = lower value 1.02 | S. cerevisiae deletion strains, locus YOR144C, strain elg1, stronger effect = lower value 1.02 | S. cerevisiae deletion strains, locus YOR184W, strain ser1, stronger effect = lower value 1.04 | S. cerevisiae deletion strains, locus YOR231W, strain MKK1, stronger effect = lower value 0.985 | S. cerevisiae deletion strains, locus YOR265W, strain rbl2, stronger effect = lower value 0.99 | S. cerevisiae deletion strains, locus YOR270C, strain vph1, stronger effect = lower value 0.888 | S. cerevisiae deletion strains, locus YOR290C, strain snf2, stronger effect = lower value 0.971 | S. cerevisiae deletion strains, locus YOR316C, strain cot1, stronger effect = lower value 1.02 | S. cerevisiae deletion strains, locus YPL051W, strain arl3, stronger effect = lower value 0.951 | S. cerevisiae deletion strains, locus YPL055C, strain LGE1, stronger effect = lower value 1.02 and 0.992 | S. cerevisiae deletion strains, locus YPL078C, strain atp4, stronger effect = lower value 1.02 | S. cerevisiae deletion strains, locus YPL106C, strain sse1, stronger effect = lower value 0.982 | S. cerevisiae deletion strains, locus YPL240C, strain hsp82, stronger effect = lower value 0.987 | S. cerevisiae deletion strains, locus YPL241C, strain CIN2, stronger effect = lower value 1.01 | S. cerevisiae deletion strains, locus YPL256C, strain CLN2, stronger effect = lower value 0.995 | S. cerevisiae deletion strains, locus YPR119W, strain clb2, stronger effect = lower value 1.01 | S. cerevisiae deletion strains, locus YPR141C, strain kar3, stronger effect = lower value 1.01 | S. cerevisiae deletion strains, locus YPR163C, strain tif3, stronger effect = lower value 1.01 | S. cerevisiae deletion strains, locus YPR167C, strain met16, stronger effect = lower value 1.02 | S. cerevisiae deletion strains, strain wtn01, stronger effect = lower value 1.02 | S. cerevisiae strains, strain wild type, stronger effect = lower value 1.02
